Experimental findings from the OligoGym collection are described below.
Further: reference of the scale not given here.

One test deals with ESR2. Nature of the test: pooled miR-30 sensor sort-seq; sequence = guide strand. Conditions: shRNA.
Regarding TTACATCCTTCACACGACCAGA, the sensor-assay potency score (higher = more potent) is -0.608.

On to TACAGATGTGATAACTGGCGAT, for which the sensor-assay potency score (higher = more potent) is -0.498.

Sequence TTACAGGTAAGGTGTGTTCTAG registered a sensor-assay potency score (higher = more potent) of -0.694.

TTCCAAGTTAGTGACATTGCTG returned a sensor-assay potency score (higher = more potent) of -0.291.

Regarding TATCGATTGTACACTGATTTGT, the sensor-assay potency score (higher = more potent) was -0.431.

Regarding TTCCTTTTCAGTGTCTCTCTGT, the sensor-assay potency score (higher = more potent) was determined as 0.263.

The sequence TTGTACACTGATTTGTAGCTGG gave a sensor-assay potency score (higher = more potent) of 0.245.

In the case of TTATGTCCTTGAATGCTTCTTT, the sensor-assay potency score (higher = more potent) worked out at 0.411.

With TTATCGATTGTACACTGATTTG, the sensor-assay potency score (higher = more potent) is -1.64.

On to TTGTCGGCCAACTTGGTCAGGG, for which the sensor-assay potency score (higher = more potent) is -0.443.

For TTTTATCGATTGTACACTGATT, the sensor-assay potency score (higher = more potent) is -1.06.

Take AAATATAATCATTATGTCCTTG: the sensor-assay potency score (higher = more potent) is -0.156.

The sequence TTTTCTGCCCTCGCATGCCTGA gave a sensor-assay potency score (higher = more potent) of -0.946.

For TAAAAAAGGCCTTACATCCTTC, the sensor-assay potency score (higher = more potent) was -0.442.

Sequence TACCCACATCTCTCTCTCCGGG gave a sensor-assay potency score (higher = more potent) of -0.444.

For TCCAAGTTAGTGACATTGCTGG, the sensor-assay potency score (higher = more potent) was determined as 0.101.

The next test concerns the target ETFA. The test is described as above. Conditions: shRNA.
TTATGAAATGTAGCTCTCCATG gave a sensor-assay potency score (higher = more potent) of -1.39.

TTGATTGCAATGATGTCAGAAA: the sensor-assay potency score (higher = more potent) is -0.689.

In the case of TTTCACTTTCTCATCACACTTC, the sensor-assay potency score (higher = more potent) came out at 0.639.

Regarding TTCTCATCACACTTCACTGTAC, the sensor-assay potency score (higher = more potent) is -0.442.

For the sequence TGTGTAATTGAACTGCTTCTGA, the sensor-assay potency score (higher = more potent) was found to be 0.237.

For the sequence TAAATAGTTCTCACAAATGTGT, the sensor-assay potency score (higher = more potent) was -0.288.

Regarding TTAGCTCTGGTCGATCACTTTT, the sensor-assay potency score (higher = more potent) is -1.24.

For the sequence TATAATACCCACAAATATCTGT, the sensor-assay potency score (higher = more potent) is 0.241.

As to TTGATGCCTTTTCTGAACTGGC, the sensor-assay potency score (higher = more potent) is -0.864.

On to TCCAACTTGCATGTCATTGGGA, for which the sensor-assay potency score (higher = more potent) was -0.493.

TTTCTCATCACACTTCACTGTA showed a sensor-assay potency score (higher = more potent) of 0.00115.

The sequence TAATTGAACTGCTTCTGAGTTG gave a sensor-assay potency score (higher = more potent) of -0.401.

Consider TGTAATTGAACTGCTTCTGAGT, for which the sensor-assay potency score (higher = more potent) was -0.4.

TTTACAGAGATCTTGTGCCACC: the sensor-assay potency score (higher = more potent) is -0.57.

TTTCTGAACTGGCACTACCGCC: the sensor-assay potency score (higher = more potent) is -0.966.

With TATTCCATAATCTGCCACTTGG, the sensor-assay potency score (higher = more potent) is -0.476.

TAGTTCTCACAAATGTGTCAGG gave a sensor-assay potency score (higher = more potent) of -0.609.

TGAACTGCTTCTGAGTTGCCAA: the sensor-assay potency score (higher = more potent) was -0.648.

With TAAATCTGCAACTATTCCATAA, the sensor-assay potency score (higher = more potent) is -0.957.

Regarding TCTTGCTGTCTTTCATCCCAGC, the sensor-assay potency score (higher = more potent) is -0.987.

With TTTCTGGTCAAGCCACTCTGAT, the sensor-assay potency score (higher = more potent) is -1.17.

Turning to TAGCTCTGGTCGATCACTTTTT, the sensor-assay potency score (higher = more potent) is -1.
